From the supplement of paper PMC12669032
A number with no mark means an inactive call.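 How the source made its calls: active = AUC reduced over 20% with Padj below 0.05 in at least 2 of 3 replicates; inactive = otherwise.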

Experiments:
Test in all cases: growth AUC relative to DMSO control (median of replicates) (fraction); higher = more growth (less inhibition), active = hit call of the paper
Conditions in all cases: 20 µM; 24 h
[1] = system: Coprococcus comes
Outline: (§1)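 Gut bacterial monocultures were grown anaerobically at 37 °C in mGAM from a starting OD600 of 0.05 with 20 µM compound (1% DMSO), in round-bottom 96-well plates under pierced gas-permeable seals, and OD600 was read hourly for 24 h. With the minimum OD set to 0, area under the growth curve was normalised to the plate median of solvent-only wells, or to row and column medians on the industrial chemical plate. Each value is the median of three biological replicates grown on separate days.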

[2] = system: Escherichia coli ED1a
Outline: as §1

[3] = system: Escherichia coli IAI1
Outline: as §1

[4] = system: Eubacterium rectale
Outline: as §1

[5] = system: Fusobacterium nucleatum subsp. animalis
Outline: as §1

[6] = system: Lactobacillus gasseri
Outline: as §1

[7] = system: Lactobacillus paracasei
Outline: as §1

[8] = system: Odoribacter splanchnicus
Outline: as §1

[9] = system: Parabacteroides distasonis
Outline: as §1

[10] = system: Parabacteroides merdae
Outline: as §1

[11] = system: Roseburia intestinalis
Outline: as §1

[12] = system: Streptococcus salivarius
Outline: as §1

CNC(=O)c1cc(Cl)cc(C)c1NC(=O)c1cc(Br)nn1-c1ncccc1Cl
growth AUC [1]: 0.991
growth AUC [2]: 0.988
growth AUC [3]: 0.995
growth AUC [4]: 0.961
growth AUC [5]: 0.867
growth AUC [6]: 1.03
growth AUC [7]: 0.961
growth AUC [8]: 0.926
growth AUC [9]: 1.01
growth AUC [10]: 0.98
growth AUC [11]: 0.957
growth AUC [12]: 0.99

ClC1(Cl)C2(Cl)C3(Cl)C4(Cl)C(Cl)(Cl)C5(Cl)C3(Cl)C1(Cl)C5(Cl)C24Cl (configuration not stated)
growth AUC [1]: 0.986
growth AUC [2]: 1.03
growth AUC [3]: 0.989
growth AUC [4]: 0.98
growth AUC [5]: 0.997
growth AUC [6]: 0.939
growth AUC [7]: 0.897
growth AUC [8]: 0.982
growth AUC [9]: 1.03
growth AUC [10]: 0.966
growth AUC [11]: 0.958
growth AUC [12]: 0.922

Nc1nc(N)[nH]c(=O)n1
growth AUC [1]: 1.02
growth AUC [2]: 1.02
growth AUC [3]: 1.03
growth AUC [4]: 0.978
growth AUC [5]: 0.964
growth AUC [6]: 0.982
growth AUC [7]: 1.04
growth AUC [8]: 0.956
growth AUC [9]: 1.05
growth AUC [10]: 1.01
growth AUC [11]: 0.981
growth AUC [12]: 1

CCOP(=S)(OCC)Oc1cc(C)nc(C(C)C)n1
growth AUC [1]: 0.982
growth AUC [2]: 1
growth AUC [3]: 0.992
growth AUC [4]: 1.12
growth AUC [5]: 1.03
growth AUC [6]: 1.02
growth AUC [7]: 1.03
growth AUC [8]: 0.999
growth AUC [9]: 0.924
growth AUC [10]: 1
growth AUC [11]: 0.984
growth AUC [12]: 1.03

Oc1ccccc1Cl
growth AUC [1]: 0.975
growth AUC [2]: 1.01
growth AUC [3]: 1.01
growth AUC [4]: 0.921
growth AUC [5]: 0.994
growth AUC [6]: 1.05
growth AUC [7]: 0.883
growth AUC [8]: 0.906
growth AUC [9]: 0.995
growth AUC [10]: 1
growth AUC [11]: 0.965
growth AUC [12]: 1.01

ClC(Cl)=C(c1ccc(Cl)cc1)c1ccc(Cl)cc1
growth AUC [1]: 0.914
growth AUC [2]: 1
growth AUC [3]: 0.986
growth AUC [4]: 1.02
growth AUC [5]: 1.03
growth AUC [6]: 0.938
growth AUC [7]: 0.921
growth AUC [8]: 1.02
growth AUC [9]: 0.985
growth AUC [10]: 0.909
growth AUC [11]: 0.945
growth AUC [12]: 0.965

C#CCN1C(=O)COc2cc(F)c(N3C(=O)C4=C(CCCC4)C3=O)cc21
growth AUC [1]: 1.01
growth AUC [2]: 0.98
growth AUC [3]: 0.984
growth AUC [4]: 1.09
growth AUC [5]: 0.944
growth AUC [6]: 0.883
growth AUC [7]: 0.934
growth AUC [8]: 0.948
growth AUC [9]: 0.855
growth AUC [10]: 0.958
growth AUC [11]: 0.965
growth AUC [12]: 0.974

ClC1=C(Cl)[C@]2(Cl)[C@@H]3[C@@H]4C[C@@H]([C@H]5O[C@@H]45)[C@@H]3[C@@]1(Cl)C2(Cl)Cl
growth AUC [1]: 0.95
growth AUC [2]: 0.977
growth AUC [3]: 0.996
growth AUC [4]: 0.999
growth AUC [5]: 0.881
growth AUC [6]: 0.999
growth AUC [7]: 0.959
growth AUC [8]: 0.899
growth AUC [9]: 1.05
growth AUC [10]: 0.932
growth AUC [11]: 1
growth AUC [12]: 1.03

COC(=O)C(C)N(C(=O)c1ccco1)c1c(C)cccc1C (configuration not stated)
growth AUC [1]: 0.96
growth AUC [2]: 0.971
growth AUC [3]: 0.981
growth AUC [4]: 1.06
growth AUC [5]: 1.04
growth AUC [6]: 0.86
growth AUC [7]: 1.06
growth AUC [8]: 0.938
growth AUC [9]: 1
growth AUC [10]: 0.918
growth AUC [11]: 0.97
growth AUC [12]: 0.942

O=C(NC(=O)c1c(F)cccc1F)Nc1ccc(Cl)c(Oc2ncc(C(F)(F)F)cc2Cl)c1
growth AUC [1]: 0.98
growth AUC [2]: 0.999
growth AUC [3]: 1.01
growth AUC [4]: 0.951
growth AUC [5]: 1.1
growth AUC [6]: 1.16
growth AUC [7]: 0.815
growth AUC [8]: 1.13
growth AUC [9]: 1.02
growth AUC [10]: 0.991
growth AUC [11]: 1
growth AUC [12]: 1.02

O=[N+]([O-])c1ccc(Oc2ccc(C(F)(F)F)cc2[N+](=O)[O-])cc1
growth AUC [1]: 0.856
growth AUC [2]: 0.964
growth AUC [3]: 0.959
growth AUC [4]: 0.88
growth AUC [5]: 0.969
growth AUC [6]: 0.977
growth AUC [7]: 0.766
growth AUC [8]: 0.982
growth AUC [9]: 0.957
growth AUC [10]: 0.953
growth AUC [11]: 0.928
growth AUC [12]: 0.985

COCC(=O)N(c1c(C)cccc1C)C(C)C(=O)OC (configuration not stated)
growth AUC [1]: 1.02
growth AUC [2]: 0.989
growth AUC [3]: 1.01
growth AUC [4]: 1.04
growth AUC [5]: 1.09
growth AUC [6]: 1.09
growth AUC [7]: 0.987
growth AUC [8]: 1.04
growth AUC [9]: 1.05
growth AUC [10]: 1.05
growth AUC [11]: 1.01
growth AUC [12]: 0.986

CNc1cnn(-c2cccc(C(F)(F)F)c2)c(=O)c1Cl
growth AUC [1]: 0.978
growth AUC [2]: 0.99
growth AUC [3]: 0.981
growth AUC [4]: 0.995
growth AUC [5]: 0.946
growth AUC [6]: 0.975
growth AUC [7]: 0.943
growth AUC [8]: 0.992
growth AUC [9]: 1.01
growth AUC [10]: 0.989
growth AUC [11]: 1.03
growth AUC [12]: 0.976

O=C1C=C(N(Cc2ccc(Cl)nc2)CC(F)F)CO1
growth AUC [1]: 1.02
growth AUC [2]: 0.971
growth AUC [3]: 0.994
growth AUC [4]: 0.959
growth AUC [5]: 1.05
growth AUC [6]: 1
growth AUC [7]: 0.869
growth AUC [8]: 1.01
growth AUC [9]: 0.999
growth AUC [10]: 1.01
growth AUC [11]: 1.02
growth AUC [12]: 0.979

COP(=S)(OC)Oc1cc(Cl)c(I)cc1Cl
growth AUC [1]: 1.01
growth AUC [2]: 1.02
growth AUC [3]: 0.985
growth AUC [4]: 1.01
growth AUC [5]: 1.08
growth AUC [6]: 0.872
growth AUC [7]: 1
growth AUC [8]: 0.962
growth AUC [9]: 0.707 (active)
growth AUC [10]: 0.964
growth AUC [11]: 0.974
growth AUC [12]: 0.936

N#Cc1c[nH]cc1-c1cccc2c1OC(F)(F)O2
growth AUC [1]: 1.05
growth AUC [2]: 0.969
growth AUC [3]: 0.978
growth AUC [4]: 0.857
growth AUC [5]: 0.888
growth AUC [6]: 0.866
growth AUC [7]: 0.908
growth AUC [8]: 0.985
growth AUC [9]: 0.759 (active)
growth AUC [10]: 0.88
growth AUC [11]: 1.07
growth AUC [12]: 0.962

ClC1=C(Cl)C2(Cl)C3C4C=CC(C4)C3C1(Cl)C2(Cl)Cl (configuration not stated)
growth AUC [1]: 1.02
growth AUC [2]: 0.996
growth AUC [3]: 1.02
growth AUC [4]: 0.986
growth AUC [5]: 1
growth AUC [6]: 0.955
growth AUC [7]: 0.997
growth AUC [8]: 1.05
growth AUC [9]: 1.05
growth AUC [10]: 1.02
growth AUC [11]: 0.987
growth AUC [12]: 0.995

C[C@@H](Oc1ccc(Oc2ncc(C(F)(F)F)cc2Cl)cc1)C(=O)O
growth AUC [1]: 1
growth AUC [2]: 0.97
growth AUC [3]: 0.994
growth AUC [4]: 0.973
growth AUC [5]: 1.02
growth AUC [6]: 0.94
growth AUC [7]: 0.972
growth AUC [8]: 0.98
growth AUC [9]: 0.989
growth AUC [10]: 0.996
growth AUC [11]: 0.981
growth AUC [12]: 0.999

CNC(=O)Oc1cccc2c1OC(C)(C)C2O (configuration not stated)
growth AUC [1]: 1.05
growth AUC [2]: 1.01
growth AUC [3]: 1.01
growth AUC [4]: 1.05
growth AUC [5]: 1.15
growth AUC [6]: 0.862
growth AUC [7]: 1.11
growth AUC [8]: 1.02
growth AUC [9]: 0.88
growth AUC [10]: 1.09
growth AUC [11]: 0.979
growth AUC [12]: 1.02

C=CCOC(Cn1ccnc1)c1ccc(Cl)cc1Cl.O=S(=O)(O)O (configuration not stated)
growth AUC [1]: 0.184 (active)
growth AUC [2]: 0.973
growth AUC [3]: 0.954
growth AUC [4]: 0.0325 (active)
growth AUC [5]: 0.925
growth AUC [6]: 0.962
growth AUC [7]: 0.881
growth AUC [8]: 0.985
growth AUC [9]: 0.951
growth AUC [10]: 0.89
growth AUC [11]: 0.261 (active)
growth AUC [12]: 0.953

COC(=O)c1ccccc1S(=O)(=O)NC(=O)Nc1nc(C)cc(C)n1
growth AUC [1]: 1
growth AUC [2]: 0.993
growth AUC [3]: 0.985
growth AUC [4]: 1.07
growth AUC [5]: 1
growth AUC [6]: 0.94
growth AUC [7]: 0.948
growth AUC [8]: 1.07
growth AUC [9]: 1.04
growth AUC [10]: 0.987
growth AUC [11]: 0.944
growth AUC [12]: 0.982

O=C(O)COc1cc(Cl)c(Cl)cc1Cl
growth AUC [1]: 0.994
growth AUC [2]: 0.965
growth AUC [3]: 1.04
growth AUC [4]: 0.93
growth AUC [5]: 0.989
growth AUC [6]: 1.19
growth AUC [7]: 0.995
growth AUC [8]: 0.98
growth AUC [9]: 1
growth AUC [10]: 0.98
growth AUC [11]: 0.966
growth AUC [12]: 1.02

Oc1ccc(Cl)c(Cl)c1Cl
growth AUC [1]: 1.02
growth AUC [2]: 1.01
growth AUC [3]: 0.971
growth AUC [4]: 1.06
growth AUC [5]: 1.09
growth AUC [6]: 1.12
growth AUC [7]: 1.01
growth AUC [8]: 0.978
growth AUC [9]: 0.971
growth AUC [10]: 1.06
growth AUC [11]: 1.05
growth AUC [12]: 0.96

CCCN(CCC)c1c([N+](=O)[O-])cc(C(F)(F)F)cc1[N+](=O)[O-]
growth AUC [1]: 1
growth AUC [2]: 1.02
growth AUC [3]: 1.01
growth AUC [4]: 1.01
growth AUC [5]: 1.03
growth AUC [6]: 1.03
growth AUC [7]: 1.09
growth AUC [8]: 1.01
growth AUC [9]: 1.09
growth AUC [10]: 1.01
growth AUC [11]: 1
growth AUC [12]: 1.04

COP(=S)(OC)SC(CC(=O)O)C(=O)O (configuration not stated)
growth AUC [1]: 1.01
growth AUC [2]: 1.02
growth AUC [3]: 0.974
growth AUC [4]: 0.884
growth AUC [5]: 1.01
growth AUC [6]: 1.03
growth AUC [7]: 0.972
growth AUC [8]: 1.14
growth AUC [9]: 0.956
growth AUC [10]: 0.976
growth AUC [11]: 1.02
growth AUC [12]: 1.03

COc1cccc(C(=O)NN(C(=O)c2cc(C)cc(C)c2)C(C)(C)C)c1C
growth AUC [1]: 1.01
growth AUC [2]: 0.974
growth AUC [3]: 0.97
growth AUC [4]: 1.07
growth AUC [5]: 0.884
growth AUC [6]: 0.818
growth AUC [7]: 0.947
growth AUC [8]: 0.966
growth AUC [9]: 0.86
growth AUC [10]: 0.908
growth AUC [11]: 0.985
growth AUC [12]: 0.966
